Here are results for 37 compounds from publication PMC5540273 (PLoS ONE, 2017).

SMILES strings stand for the structures.
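Further: KINOMEscan kinase panel screen.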

The test system of one test is FGFR1. The conditions noted are these: concentration: 1 μM, replicates: in singlicate; n = 1.
In the case of `Nc1ncnc2c1ncn2-c1ccc(Cl)cc1` [AH2635], the “%Inh” value is listed as 0%.
Same read-out and setting: in the case of `Nc1nc(-c2ccccc2F)c(-c2ccnc3ccccc23)s1` [GW560459] it was 0%; in that of `COc1cc2ncn(-c3cc(OCc4ccc(S(C)(=O)=O)cc4)c(C(N)=O)s3)c2cc1OC` [GW869979], 0%.
Consider `CCC(=O)c1c(-c2ccccc2)c2cc(Cl)ccc2c(=O)n1Cc1cc(C(=O)NC2CC2)n(C)n1`, for which the “%Inh” value was found to be 4%.
On the same count and under the same terms, in the case of `Nc1n[nH]c2nnc(-c3ccccc3)c(-c3ccccc3)c12` [GW554060] it was 4%; in that of `OCCCNc1nccc(-c2c(-c3cccc(C(F)(F)F)c3)nn3cc(C(F)(F)F)ccc23)n1` [GW630813], 0%.
The same measure, in the same setting: in the case of `O=C(NCCNc1ccnc(Nc2ccc(F)cc2)n1)Nc1ccc2c(c1)OCO2` [GSK1379882] it was 0%.
Regarding `CCC(=O)c1c(-c2ccccc2)c2cc(Cl)ccc2c(=O)n1Cc1cc(S(C)(=O)=O)n(CCC(C)(C)O)n1`, the “%Inh” value was found to be 0%.
On the same count and under the same terms, in the case of `FC(F)(F)c1ccc(-c2ncn(CCCN3CCOCC3)c2-c2ccncc2)cc1` [SB-217780] it was 90%; in that of `COC(=O)c1c(-c2ccccc2)c2cc(Br)ccc2c(=O)n1Cc1ccc(S(C)(=O)=O)cc1`, 0%; in that of `CCCNC(=O)Nc1ccc(Oc2ncnc3ccn(C)c23)cc1`, 8%.
Same read-out and setting: in the case of `CCn1c(-c2ccoc2)nc2cnccc21` [SB-733887] it was 0%; in that of `CCn1c(-c2nonc2N)nc2ccccc21` [SB-693162/GW549034], 0%.
Still for that read-out and setting: in the case of `Cc1nc(N(C)[C@H]2CN(C(=O)CC#N)CC[C@H]2C)c2cc[nH]c2n1` it was 1%.
As to `CCC(=O)c1c(-c2ccccc2)c2cc(Cl)ccc2c(=O)n1Cc1ccc(C(=O)O)cc1`, the “%Inh” value is given as 0%.
The same measure, in the same setting: in the case of `COc1ccc(Nc2nccc(N3CCC(NS(=O)(=O)c4ccc(NC(C)=O)cc4)C3)n2)cc1` (centres unmarked) [GSK1379729] it was 8%.
As for `CCc1nc(-c2cccc(C)c2)c(-c2ccncc2)s1`, the “%Inh” value is 0%.
For `COc1cc(Nc2ccnc3ccc(C(F)(F)F)cc23)cc(OC)c1OC` [GW577382], the “%Inh” value is listed as 16%.
With `COc1ccc(-c2cc3c(C)nc(N)nc3n([C@H]3CC[C@H](O)CC3)c2=O)cn1`, the “%Inh” value is on record as 0%.
Same read-out and setting: in the case of `Cc1ccc(-c2ccc3c(ccc4sc5c(c43)NC[C@@H](C)N=C5N(C)C)n2)cn1` it was 0%.
In the case of `Cc1nnc(-c2ccc(C)c(-c3ccc(C(=O)O)cc3)c2)o1` [GW608005], the “%Inh” value is given as 5%.
For `COC(=O)c1c(-c2ccccc2)c2cc(C)ccc2c(=O)n1Cc1ccccc1`, the “%Inh” value is on record as 0%.
With `COc1cccc(C2=C(Nc3cccc(C(=O)O)c3)C(=O)NC2=O)c1` [SB-390770], the “%Inh” value is listed as 50%.
Still for that read-out and setting: in the case of `Fc1cccc(CSc2nnc(-c3ccc4c(c3)CCO4)o2)c1` it was 0%; in that of `Cc1cccc(-c2cc(-c3c[nH]nc3-c3ccccn3)ccn2)c1` [GW679395], 0%.
With `CN(C)c1cc(-c2ccc3c(N)n[nH]c3c2)nc(N)n1` [GSK2219329], the “%Inh” value was found to be 0%.
As to `Cn1c(=O)c(F)c(Nc2ccc(I)cc2F)c2c(=O)n(OC[C@H](O)CO)cnc21`, the “%Inh” value was 23%.
`Cc1nnc(-c2ccc3ncn(-c4ccc(S(C)=O)cc4)c3c2)o1` (centres unmarked): the “%Inh” value stood at 1%.
Same read-out and setting: in the case of `CCC(=O)c1c(-c2ccccc2)c2cc(Cl)ccc2c(=O)n1Cc1cc(S(C)(=O)=O)n(CC(N)=O)n1` it was 6%; in that of `COc1cccc(-n2cnc3c(N)ncnc32)c1` [SKF-97416], 7%.
For `CCCC(=O)Nc1n[nH]c2ncc(-c3cccc4ccccc34)cc12` [SB-642057], the “%Inh” value is recorded as 0%.
The same measure, in the same setting: in the case of `CN1C(=O)C(Nc2cc(Cl)c(O)c(Cl)c2)=C(c2ccc(Cl)cc2)C1=O` [SB-404321] it was 0%; in that of `Nc1nccc2scc(-c3ccc4c(c3)CCN4C(=O)Cc3ccccc3)c12` [GSK2576924], 0%; in that of `CCc1ccc(-c2ccc3c(c2)-c2nn(C)cc2S(=O)(=O)N3C)cc1`, 16%.
The same measure, in the same setting: in the case of `O=C(NCc1cccs1)c1cc(C(=O)c2c(Cl)cccc2Cl)c[nH]1` [GW823670] it was 0%.
Still for that read-out and setting: in the case of `COC(=O)c1c(-c2ccccc2)c2cc(Br)ccc2c(=O)n1Cc1ccc(NC(=O)CCC(=O)O)cc1` it was 0%; in that of `COc1ccc(CNC(=O)NC2CCN(c3ccnc(Nc4ccc(F)cc4)n3)C2)cc1` (centres unmarked) [GSK1379706], 0%.

The next test has as its system FGFR2. The note with it: concentration: 1 μM, replicates: in singlicate; n = 1.
`Nc1ncnc2c1ncn2-c1ccc(Cl)cc1` [AH2635]: the “%Inh” value is 0%.
Consider `Nc1nc(-c2ccccc2F)c(-c2ccnc3ccccc23)s1` [GW560459], for which the “%Inh” value came out at 0%.
The same measure, in the same setting: in the case of `COc1cc2ncn(-c3cc(OCc4ccc(S(C)(=O)=O)cc4)c(C(N)=O)s3)c2cc1OC` [GW869979] it was 5%; in that of `CCC(=O)c1c(-c2ccccc2)c2cc(Cl)ccc2c(=O)n1Cc1cc(C(=O)NC2CC2)n(C)n1`, 2%; in that of `Nc1n[nH]c2nnc(-c3ccccc3)c(-c3ccccc3)c12` [GW554060], 25%.
The same measure, in the same setting: in the case of `OCCCNc1nccc(-c2c(-c3cccc(C(F)(F)F)c3)nn3cc(C(F)(F)F)ccc23)n1` [GW630813] it was 0%; in that of `O=C(NCCNc1ccnc(Nc2ccc(F)cc2)n1)Nc1ccc2c(c1)OCO2` [GSK1379882], 0%.
For `CCC(=O)c1c(-c2ccccc2)c2cc(Cl)ccc2c(=O)n1Cc1cc(S(C)(=O)=O)n(CCC(C)(C)O)n1`, the “%Inh” value is on record as 22%.
On the same count and under the same terms, in the case of `FC(F)(F)c1ccc(-c2ncn(CCCN3CCOCC3)c2-c2ccncc2)cc1` [SB-217780] it was 0%; in that of `COC(=O)c1c(-c2ccccc2)c2cc(Br)ccc2c(=O)n1Cc1ccc(S(C)(=O)=O)cc1`, 10%; in that of `CCCNC(=O)Nc1ccc(Oc2ncnc3ccn(C)c23)cc1`, 0%.
Still for that read-out and setting: in the case of `CCn1c(-c2ccoc2)nc2cnccc21` [SB-733887] it was 0%; in that of `CCn1c(-c2nonc2N)nc2ccccc21` [SB-693162/GW549034], 7%.
On the same count and under the same terms, in the case of `Cc1nc(N(C)[C@H]2CN(C(=O)CC#N)CC[C@H]2C)c2cc[nH]c2n1` it was 6%; in that of `CCC(=O)c1c(-c2ccccc2)c2cc(Cl)ccc2c(=O)n1Cc1ccc(C(=O)O)cc1`, 0%.
As to `COc1ccc(Nc2nccc(N3CCC(NS(=O)(=O)c4ccc(NC(C)=O)cc4)C3)n2)cc1` (centres unmarked) [GSK1379729], the “%Inh” value stood at 29%.
Still for that read-out and setting: in the case of `CCc1nc(-c2cccc(C)c2)c(-c2ccncc2)s1` it was 0%; in that of `COc1cc(Nc2ccnc3ccc(C(F)(F)F)cc23)cc(OC)c1OC` [GW577382], 25%.
The same measure, in the same setting: in the case of `COc1ccc(-c2cc3c(C)nc(N)nc3n([C@H]3CC[C@H](O)CC3)c2=O)cn1` it was 0%.
The same measure, in the same setting: in the case of `Cc1ccc(-c2ccc3c(ccc4sc5c(c43)NC[C@@H](C)N=C5N(C)C)n2)cn1` it was 0%; in that of `Cc1nnc(-c2ccc(C)c(-c3ccc(C(=O)O)cc3)c2)o1` [GW608005], 0%.
Consider `COC(=O)c1c(-c2ccccc2)c2cc(C)ccc2c(=O)n1Cc1ccccc1`, for which the “%Inh” value is 0%.
Still for that read-out and setting: in the case of `COc1cccc(C2=C(Nc3cccc(C(=O)O)c3)C(=O)NC2=O)c1` [SB-390770] it was 71%; in that of `Fc1cccc(CSc2nnc(-c3ccc4c(c3)CCO4)o2)c1`, 0%.
Same read-out and setting: in the case of `Cc1cccc(-c2cc(-c3c[nH]nc3-c3ccccn3)ccn2)c1` [GW679395] it was 0%; in that of `CN(C)c1cc(-c2ccc3c(N)n[nH]c3c2)nc(N)n1` [GSK2219329], 2%; in that of `Cn1c(=O)c(F)c(Nc2ccc(I)cc2F)c2c(=O)n(OC[C@H](O)CO)cnc21`, 4%.
Same read-out and setting: in the case of `Cc1nnc(-c2ccc3ncn(-c4ccc(S(C)=O)cc4)c3c2)o1` (centres unmarked) it was 14%.
As for `CCC(=O)c1c(-c2ccccc2)c2cc(Cl)ccc2c(=O)n1Cc1cc(S(C)(=O)=O)n(CC(N)=O)n1`, the “%Inh” value is recorded as 9%.
Still for that read-out and setting: in the case of `COc1cccc(-n2cnc3c(N)ncnc32)c1` [SKF-97416] it was 0%.
The same measure, in the same setting: in the case of `CCCC(=O)Nc1n[nH]c2ncc(-c3cccc4ccccc34)cc12` [SB-642057] it was 0%.
On the same count and under the same terms, in the case of `CN1C(=O)C(Nc2cc(Cl)c(O)c(Cl)c2)=C(c2ccc(Cl)cc2)C1=O` [SB-404321] it was 0%.
Turning to `Nc1nccc2scc(-c3ccc4c(c3)CCN4C(=O)Cc3ccccc3)c12` [GSK2576924], the “%Inh” value is 0%.
`CCc1ccc(-c2ccc3c(c2)-c2nn(C)cc2S(=O)(=O)N3C)cc1`: the “%Inh” value is 0%.
For the compound `O=C(NCc1cccs1)c1cc(C(=O)c2c(Cl)cccc2Cl)c[nH]1` [GW823670], the “%Inh” value was 0%.
Same read-out and setting: in the case of `COC(=O)c1c(-c2ccccc2)c2cc(Br)ccc2c(=O)n1Cc1ccc(NC(=O)CCC(=O)O)cc1` it was 0%; in that of `COc1ccc(CNC(=O)NC2CCN(c3ccnc(Nc4ccc(F)cc4)n3)C2)cc1` (centres unmarked) [GSK1379706], 15%.
